Screening data deposited in PubChem BioAssay by several laboratories.
SKKanGAS inh: S. pyogenes SKKanGAS growth inhibitors in kanamycin, primary screen, streptokinase expression inhibitor project, SKKanGAS strain, BacTiter-Glo luminescence; 6 h; inhibition, % at 7.5 µM; hit rate 1.3% among 300,000; AID 1662, 2009;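 active = mean replicate score, as percent of positive control median, at least 50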;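 also: strain carries kanamycin resistance gene driven by streptokinase promoter and grows in 40 µg/ml kanamycin; loss of luminescence reflects streptokinase promoter inhibition or plain growth inhibition; 0% = median of DMSO wells and 100% = positive control at its reference dose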
NALP1 inh: NALP1 inflammasome inhibitors in reconstituted yeast, colorimetric, S. cerevisiae, triplicate retest. S. cerevisiae NALP1/ASC/caspase-1 growth, X-gal OD620, 72 h. inhibition, % at 10 µM. hit rate 0.61% among 280,000. AID 2071, 2009; in the data active = inhibition mostly above about 24%, no sharp cut-off; inactive = mostly below about 32%
tim10-1 inh: growth inhibitors of tim10-1 mutant yeast, primary screen, luminescence, uHTS | AID 463190, 2010 | hit rate 2.2% among 330,000 | S. cerevisiae tim10-1 ts strain growth, BacTiter-Glo, 24 h | inhibition, % at 20 µM;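 active = inhibition of at least 40%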;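 also: mutant grown at 25 °C; 0% = DMSO wells with yeast and 100% = wells holding no yeast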
PfHsp90 set2: growth inhibition of PfHsp90-expressing yeast, primary screen, antimalarial PfHsp90 inhibitor project, S. cerevisiae, BacTiter-Glo luminescence, single point, set 2. BacTiter-Glo ATP, 48 h; yeast lacking PDR1 and PDR3 efflux regulators. inhibition, % at 9.4 µM. hit rate 0.32% among 310,000. AID 504621, 2011;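 active = every replicate shows inhibition above about 80%, whatever the replicate mean, limit read from the data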;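 also: 0% = DMSO neutral controls and 100% = 20 µM radicicol positive controls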
TIM10 inh: growth inhibitors of isogenic TIM10 control yeast, primary screen, counter-screen for tim10-1 yeast inhibitor project, luminescence, uHTS; S. cerevisiae TIM10 strain growth, BacTiter-Glo luminescence, 24 h; inhibition, % at 10 µM; hit rate 1.4% among 330,000;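 active = inhibition of 40% or more at the single tested concentration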;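 also: wild-type TIM10 isogenic control strain grown at permissive 25 °C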
tim23-1 inh: growth inhibitors of tim23-1 mutant yeast, primary screen, luminescence, uHTS; S. cerevisiae tim23-1 growth, BacTiter-Glo luminescence, 24 h; inhibition, % at 20 µM; hit rate 1.3% among 330,000; AID 463212, 2010;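 active = growth inhibition of the mutant yeast at or above 50%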;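 also: temperature-sensitive mutant grown at 25 °C; plate controls were DMSO-treated mutant yeast for no effect and medium wells lacking yeast for full effect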
* = called active by the depositor; . = no result shown. Sampled rows, rich in hits. Any-hit rate of the full collection: about 4.8%.

SMILES	SKKanGAS inh	NALP1 inh	tim10-1 inh	PfHsp90 set2	TIM10 inh	tim23-1 inh
COc1ccc(Nc2nc(NCCO)nc(N3CCCC3)n2)cc1	-1	.	20	22	10	17
COC(=O)c1ccc(CSc2nnc(NC(=O)C3CC(=O)N(c4ccc5c(c4)OCCO5)C3)s2)cc1 (stereo not drawn)	28	25	-5	-15	-14	-16
Oc1cc2c(cc1CN1CCc3ccccc3C1)OCO2	9	-7	12	-11	4	15
Cc1nn(CCc2nn[nH]n2)c2nc(-c3ccc(C4CCCCC4)cc3)cc(C(F)(F)F)c12	104*	4	30	.	6	9
COc1ccc(OC)c(C2=Nn3c(nnc3C3CCCCC3)SC2)c1	-1	10	28	-36	31	19
COc1ccc(C#Cc2ccc3c(c2)c(=O)c2ccccc2n3C)cc1	91*	4	24	-22	16	11
CC1CCN(c2nc(-c3cccnc3)nc3scc(-c4ccccc4)c23)CC1	75*	38	27	-14	8	20
Oc1ccc(N=Nc2ccccc2C(F)(F)F)c2cccnc12	98*	6	19	-25	7	7
O=C(COC(=O)c1ccccc1OC(F)F)Nc1ccc(N2CCCCC2)cc1	.	.	-3	-19	3	12
CCOC(=O)C1=C(C)OC(N)=C(C#N)C1c1c(C)nn(-c2ccc(C)cc2)c1Cl (stereo not drawn)	1	-10	32	.	18	25
CC1(C)NC(=O)N(CCSc2ccc(Cl)cc2)C1=O	0	30*	23	-3	-8	-6
FC(F)(F)c1ccccc1NC(=S)Nn1cnnc1	.	-7	0	25	3	-2
C/C(=N/NC(=O)CNC(=O)C(c1ccccc1)c1ccccc1)c1ccco1	55*	10	-12	6	5	-24
Cc1conc1NC(c1cccs1)c1ccc2cccnc2c1O (stereo not drawn)	100*	-10	26	.	-32	36
O=C(NNC(=O)c1ccccc1OCc1ccccc1Cl)c1csc(N2CCOCC2)n1	60*	1	20	-1	25	23
COc1ccc(CCNC(=O)COc2ccc(N(C)S(=O)(=O)c3ccc(Cl)cc3)cc2)cc1	6	26*	.	-21	.	.
COc1ccc(CNc2nc3c(c(=O)n(Cc4ccc(Br)cc4)c(=O)n3C)n2C)cc1	54*	15	21	-40	24	17
O=C(CNC(=O)Cn1ccc2ccccc2c1=O)NCCCN1CCN(c2cccc(Cl)c2)CC1	-1	28	11	-25	13	29
O=C(c1ccco1)N1CCN(S(=O)(=O)c2c(Cl)cccc2Cl)CC1	4	7	31	-2	6	42
CO/N=C/c1ccc(N2CCN(C(=O)c3ccc(F)cc3)CC2)c([N+](=O)[O-])c1	8	.	34	1	26	43
Cc1cc2cc(CN(Cc3cccs3)C(c3nnnn3C(C)(C)C)C(C)C)c3nnnn3c2cc1C (stereo not drawn)	2	9	.	4	.	.
CCn1cc(C(=O)O)c(=O)c2cc(F)c(N/N=C/c3ccccc3[N+](=O)[O-])cc21	79*	24	12	-8	2	-24
Cc1nn(CC(C)C)c2sc(C(=O)NC3CC(C)(C)NC(C)(C)C3)cc12	1	9	-18	14	10	0
COc1ccccc1C(NC(C)=O)c1cc(Cl)c2cccnc2c1O (stereo not drawn)	100*	21	31	-19	17	36
O=C(Nc1sc2c(c1C(=O)c1ccccc1)CCCC2)c1cccnc1	-8	19	18	-5	14	44
SMILES	SKKanGAS inh	NALP1 inh	tim10-1 inh	PfHsp90 set2	TIM10 inh	tim23-1 inh
O=C(NNc1c(Cl)cccc1Cl)c1c(F)cccc1Cl	51*	9	6	7	0	-2
CN(c1ccc(OCC(=O)Nc2ccc3[nH]c(=O)[nH]c3c2)cc1)S(=O)(=O)c1ccc(Cl)cc1	8	42*	12	0	1	5
COc1cccc(/C=N/Nc2nc3ccccc3[nH]2)c1O	79*	10	-6	2	-3	19
O=C(C1CCCN(S(=O)(=O)c2cccc3nsnc23)C1)N1CC=C(c2ccccc2)CC1 (stereo not drawn)	.	3	15	-29	26	6
COc1ccc(CN(C2CCCC2)S(=O)(=O)c2ccc(-n3cnnn3)cc2)cc1OC	2	9	28	11	-13	-4
CCCn1cc(CN2CCC(Cc3ccccc3)(C(=O)OCC)CC2)c(C)n1	1	4	11	3	-6	13
O=C(COCC(=O)N/N=C/c1ccccc1F)N/N=C/c1ccccc1F	-5	24	11	-29	2	5
Cc1cc(C)n(C(C)CNC(=O)c2ccc3c(c2)OCO3)n1 (stereo not drawn)	-18	-4	19	35	-6	17
Cc1ccc(NC(=O)c2cc(S(=O)(=O)N3CCOCC3)cs2)cc1	-3	-8	12	10	2	18
CN1CCc2cccc3c2[C@H]1Cc1ccc(O)c(O)c1-3	4	101*	1	3	-17	-10
Cc1ccc(-c2[nH]c(=O)n3ccncc23)s1	-1	.	8	11	11	1
C[C@@H](C[C@@H](O)[C@H](O)C(C)(C)O)[C@@H]1CC[C@]2(C)C3=CC[C@H]4C(C)(C)C(=O)CC[C@]4(C)[C@H]3CC[C@@]12C	96*	44*	12	3	18	28
Cc1cc(C(=O)N/N=C/c2c(C)[nH]n(-c3ccccc3)c2=O)n[nH]1	13	-22	15	26	3	10
O=C1C2C3C=CC(C3)C2C(=O)N1CN(Cc1ccccc1)CN1C(=O)C2C3C=CC(C3)C2C1=O (stereo not drawn)	5	22	22	113*	5	28
Cc1nc2ccccc2n1CCc1nc2c3ccccc3nc(=S)n2[nH]1	-4	-14	15	.	17	20
Cc1cccc(NC(=O)C2CCCN2C(=O)Oc2ccccc2)c1 (stereo not drawn)	-4	45*	18	17	17	23
O=c1[nH]cnc2nc3n(c12)CCCCC3	1	-2	1	-17	-15	10
COc1ccccc1CCNC(=O)C(=O)NCC1OCCN1S(=O)(=O)c1ccc2c(c1)OCCO2 (stereo not drawn)	1	9	6	9	5	0
Cc1nc(SCC(=O)Nc2ccccc2Cl)c2c(C)c(C)sc2n1	.	.	5	4	-11	17
COC(=O)NCC(c1cccnc1)N1CCN(c2ccccc2OC)CC1 (stereo not drawn)	-1	18	5	-18	-6	5
Cn1c(O)c(N=NC(=O)CNC(=O)/C=C/c2ccccc2)c2ccccc21	-1	37*	32	-33	5	19
CC(C)CN(Cc1cc(=O)oc2cc3c(cc12)CCCC3)CC(C)C	54*	4	-8	10	-13	-6
O=C(O)CCCCN1C(=O)/C(=C\c2ccc(OCc3ccccc3)c(OCc3ccccc3)c2)SC1=S	50*	4	16	-14	12	9
